Results taken from PubChem BioAssay AID1159580 (chemical genetic matrix, 2015).
Where “and” joins values, the source holds several entries; their conditions need not be identical. Equal values may be shown once. The whole screen tested about 5,500 compounds, of which about 2,000 (36%) were called active. About 18% were inconclusive and are not listed. Rule as the data show it: active = normalized growth mostly below about 0.91 (no sharp cut-off); inconclusive = no clear call, values can overlap the other calls; inactive = mostly above about 0.92. The list shows a part of the results.

Experiment: chemical genetic growth profiling, strain panel (AID 1159580);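 also: tested at 20 µM; growth read once vehicle control cultures reached saturation at 30 °C; 1 = growth at the plate median or of vehicle wells; lower values mean less growth of the strain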
Conditions: S. cerevisiae deletion strains, growth OD

Measured: normalized growth

COc1ccc2c(c1)OC1(O)COc3cc(OC)c(OC)cc3C1=C2 (stereo unspecified)
active: locus YDR392W, strain spt3, stronger effect = lower value 0.734
inactive: locus YAL013W, strain DEP1, stronger effect = lower value 0.99 | locus YAL021C, strain ccr4, stronger effect = lower value 1 | locus YAL026C, strain drs2, stronger effect = lower value 0.97 | locus YAL030W, strain snc1, stronger effect = lower value 0.973 | locus YBL061C, strain skt5, stronger effect = lower value 0.968 | locus YBR009C, strain hhf1, stronger effect = lower value 1 | locus YBR021W, strain FUR4, stronger effect = lower value 1.01 | locus YBR023C, strain chs3, stronger effect = lower value 0.979 | locus YBR171W, strain sec66, stronger effect = lower value 0.965 | locus YBR229C, strain ROT2, stronger effect = lower value 1.01 | locus YBR231C, strain swc5, stronger effect = lower value 0.939 | locus YBR279W, strain paf1, stronger effect = lower value 0.984 | locus YCL011C, strain gbp2, stronger effect = lower value 0.983 | locus YCL016C, strain dcc1, stronger effect = lower value 1.01 | locus YCL029C, strain bik1, stronger effect = lower value 0.981 | locus YCL069W, strain vba3, stronger effect = lower value 0.988 | locus YCR088W, strain abp1, stronger effect = lower value 0.978 | locus YDL005C, strain med2, stronger effect = lower value 0.978 | locus YDL035C, strain GPR1, stronger effect = lower value 0.974 | locus YDL040C, strain nat1, stronger effect = lower value 0.971 | locus YDL074C, strain BRE1, stronger effect = lower value 0.992 | locus YDL101C, strain DUN1, stronger effect = lower value 1.02 | locus YDL134C, strain PPH21, stronger effect = lower value 1.01 | locus YDL185W, strain tfp1, stronger effect = lower value 0.983 | locus YDL192W, strain arf1, stronger effect = lower value 0.977 | locus YDR001C, strain nth1, stronger effect = lower value 0.98 | locus YDR069C, strain doa4, stronger effect = lower value 0.961 | locus YDR101C, strain arx1, stronger effect = lower value 0.972 | locus YDR137W, strain rgp1, stronger effect = lower value 0.934 | locus YDR150W, strain NUM1, stronger effect = lower value 1.01 | locus YDR159W, strain sac3, stronger effect = lower value 0.897 | locus YDR162C, strain NBP2, stronger effect = lower value 1.01 | locus YDR195W, strain ref2 0.992 | locus YDR297W, strain sur2, stronger effect = lower value 0.978 | locus YDR318W, strain mcm21, stronger effect = lower value 0.949 | locus YDR334W, strain swr1, stronger effect = lower value 0.982 | locus YDR335W, strain msn5, stronger effect = lower value 0.996 | locus YDR388W, stronger effect = lower value 0.981 | locus YDR502C, strain sam2, stronger effect = lower value 0.985 | locus YEL003W, strain gim4, stronger effect = lower value 0.962 | locus YEL037C, strain rad23, stronger effect = lower value 0.99 | locus YEL061C, strain CIN8 (second series), stronger effect = lower value 0.978 | locus YEL061C, strain CIN8, stronger effect = lower value 1 | locus YER015W, strain faa2, stronger effect = lower value 0.993 | locus YER016W, strain bim1, stronger effect = lower value 0.971 | locus YER110C, stronger effect = lower value 0.976 | locus YER111C, strain swi4, stronger effect = lower value 0.97 | locus YER155C, strain BEM2 (second series), stronger effect = lower value 0.904 | locus YER155C, strain BEM2, stronger effect = lower value 1 | locus YER167W, strain BCK2, stronger effect = lower value 0.963 | locus YFR010W, strain ubp6, stronger effect = lower value 0.965 | locus YGL078C, strain dbp3, stronger effect = lower value 1.01 | locus YGL086W, strain mad1, stronger effect = lower value 0.97 | locus YGL167C, strain pmr1, stronger effect = lower value 0.985 | locus YGL173C, strain kem1, stronger effect = lower value 0.94 | locus YGL227W, strain vid30, stronger effect = lower value 0.978 | locus YGL240W, strain doc1, stronger effect = lower value 0.942 | locus YGL248W, strain PDE1, stronger effect = lower value 1.01 | locus YGL253W, strain hxk2, stronger effect = lower value 0.929 | locus YGR078C, strain PAC10, stronger effect = lower value 0.985 | locus YGR135W, strain pre9, stronger effect = lower value 0.985 | locus YGR229C, strain SMI1, stronger effect = lower value 0.967 | locus YGR252W, strain gcn5, stronger effect = lower value 0.873 | locus YHR013C, strain ard1, stronger effect = lower value 0.977 | locus YHR027C, strain rpn1, stronger effect = lower value 0.986 | locus YHR030C, strain SLT2, stronger effect = lower value 0.996 and 0.931 | locus YHR079C, strain IRE1 (second series), stronger effect = lower value 0.972 | locus YHR079C, strain IRE1, stronger effect = lower value 0.925 | locus YHR094C, strain hxt1, stronger effect = lower value 0.989 | locus YHR129C, strain ARP1, stronger effect = lower value 1.01 | locus YHR142W, strain chs7, stronger effect = lower value 0.926 | locus YHR200W, strain rpn10, stronger effect = lower value 0.972 | locus YIL066C, strain RNR3, stronger effect = lower value 0.986 | locus YIL073C, strain SPO22, stronger effect = lower value 0.895 | locus YIL125W, strain kgd1, stronger effect = lower value 0.997 | locus YIR030C, strain dcg1, stronger effect = lower value 0.987 | locus YJL092W, strain hpr5, stronger effect = lower value 0.979 | locus YJL095W, strain BCK1 (second series), stronger effect = lower value 0.98 | locus YJL095W, strain BCK1, stronger effect = lower value 0.965 and 0.92 | locus YJL115W, strain asf1, stronger effect = lower value 0.983 | locus YJL129C, strain trk1, stronger effect = lower value 0.979 | locus YJL134W, strain LCB3, stronger effect = lower value 1 | locus YJL154C, strain vps35, stronger effect = lower value 0.977 | locus YJL164C, strain tpk1, stronger effect = lower value 0.983 | locus YJL166W, strain qcr8, stronger effect = lower value 0.948 | locus YJL168C, strain set2, stronger effect = lower value 0.989 | locus YJL187C, strain SWE1 (second series), stronger effect = lower value 1.01 | locus YJL187C, strain SWE1, stronger effect = lower value 0.999 | locus YJR043C, strain POL32, stronger effect = lower value 0.97 | locus YJR066W, strain TOR1, stronger effect = lower value 0.9
